Measured values reported in PubChem BioAssay (NCI).
Compounds without any hit were thinned out: in the full panel of roughly 83,000, 20% have a hit.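 Plates (96-well) were seeded with cells, treated with compound at one concentration, and incubated for 48 hours before percent growth was determined.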 Values without a mark were called inactive. Active and inactive are the calls of the source. How the source made its calls: active means growth percent below 10; inactive means the rest.

Assays:
Experiment in all cases: NCI-60 one-dose screen, 48 h (100 = growth as untreated, 0 = no growth, -100 = all killed)
Conditions in all cases: 10 µM
HCT-15 colon = system: HCT-15 colon
HT29 colon = system: HT29 colon
SNB-75 CNS = system: SNB-75 CNS
SNB-19 CNS = system: SNB-19 CNS
U251 CNS = system: U251 CNS
PC-3 prostate = system: PC-3 prostate
SK-MEL-5 melanoma = system: SK-MEL-5 melanoma
UACC-62 melanoma = system: UACC-62 melanoma
LOX IMVI melanoma = system: LOX IMVI melanoma
SK-MEL-28 melanoma = system: SK-MEL-28 melanoma

SMILES | growth (HCT-15 colon) | growth (HT29 colon) | growth (SNB-75 CNS) | growth (SNB-19 CNS) | growth (U251 CNS) | growth (PC-3 prostate) [%] | growth (SK-MEL-5 melanoma) | growth (UACC-62 melanoma) | growth (LOX IMVI melanoma) | growth (SK-MEL-28 melanoma)
O=S(=O)(Nc1ncccn1)c1ccc(-n2c(-c3ccc(Br)cc3)nc(-c3ccccc3)c2-c2ccccc2)cc1 | 22.5% | 41.8% | 26.5% | 23.3% | 30.8% | 22.3 | 25.3% | 34.3% | 32.2% | 29.3%
N#Cc1c(-c2ccc(F)cc2)nc(SCc2ccc(F)cc2)nc1N1CCOCC1 | 79.9% | 92.9% | -17.5% (active) | 43.7% | 47.1% | 71.6 | 74.3% | 69.3% | 76.4% | 85.8%
CC(=O)Nc1ccc(-c2cn(-c3cccc(C(=O)Nc4cccc(OC(F)(F)F)c4)c3)nn2)cn1 | 87.3% | 96.9% | 118% | 113% | 73.6% | 85.3 | 97% | 73.5% | 88.6% | 92.8%
O=C(O)CCCCCCCCCCN1C(=O)/C(=C/c2cnc(-c3ccc(Cl)cc3)s2)SC1=S | 26.3% | 96.3% | 73.3% | 27.1% | -13% (active) | 25.4 | 27.4% | 0.545% (active) | 5.11% (active) | 40%
Cc1ccc2nc(COc3ccc(C(=O)NNC(=S)NC(=O)c4ccccc4)cc3)[nH]c2c1 | 14.9% | 43.6% | 41.6% | 52.4% | 43.3% | 50.2 | 46.1% | 51.9% | 34% | 55.6%
O=C(Nc1cccc(-c2cn(-c3ccc4oc(=O)ccc4c3)nn2)c1)Nc1cc(C(F)(F)F)cc(C(F)(F)F)c1 | 19% | 44.9% | 17.8% | 27.4% | 13.4% | 27.7 | 2.67% (active) | 11.3% | 17.2% | 22.5%
CC1(C)CC[C@]2(C(=O)Nc3ccccc3)CC[C@]3(C)C(=CC[C@@H]4[C@@]5(C)CC[C@H](N)C(C)(C)[C@@H]5CC[C@]43C)[C@H]2C1 | -71.4% (active) | 21.8% | 95.6% | 100% | -47.5% (active) | 75.8 | 94.5% | 115% | -98.7% (active) | 109%
COc1ccc2nc(Cl)c(-c3cc(-c4ccccc4)nc(=O)[nH]3)cc2c1 | 0.676% (active) | 32.2% | 70.1% | 31.5% | 12.6% | 48.8 | 74.2% | 66.8% | -46.4% (active) | 97.7%
O=C(CSc1nnc(-c2c[nH]c3ccccc23)n1-c1ccccc1)c1ccccc1 | 79.4% | 47.9% | 100% | 19.2% | 10.8% | 65.8 | 90.7% | 73.4% | 29.2% | 100%
CC(=O)Nc1nc(-c2ccc(N3CCN(C)CC3)c(NS(=O)(=O)c3ccc(C(F)(F)F)cc3)c2)cs1 | -67.7% (active) | -18.7% (active) | 1.07% (active) | 45.6% | 23.1% | 30.3 | 7.11% (active) | 6.26% (active) | -85.4% (active) | 5.39% (active)
Cc1ccc(NCC(=O)Nn2c(COc3ccccc3)nc3ccccc3c2=O)cc1 | 93% | 92.4% | 23.4% | 6.78% (active) | 62.2% | 74.2 | 85.9% | 61.3% | 91.6% | 91.3%
CN1CCN(c2ccc(Nc3nc(N4CCN(S(=O)(=O)c5ccc(Cl)cc5)CC4)c4sccc4n3)cc2)CC1 | -78.6% (active) | -51.3% (active) | 67.1% | 28.4% | -85.2% (active) | 28.5 | -100% (active) | -90.3% (active) | -90.1% (active) | -98.6% (active)
CCOC(=O)CNC(=O)CN(Cc1ccccc1)C(=O)[C@@]1(C)CCC[C@]2(C)[C@H]3C[C@H]4C(C(C)C)=C[C@]3(CC[C@H]21)[C@@H]1C(=O)OC(=O)[C@@H]14 | 18% | 42% | 81.7% | 67.7% | 44.4% | 39.2 | 83.5% | 64.4% | 24% | 82.5%
O=C1CCC(N2Cc3c(C#CCCCNC(=O)c4ccc(NC(=O)[C@@H]5NC6(CCCCC6)[C@@]6(C(=O)Nc7cc(Cl)ccc76)[C@H]5c5cccc(Cl)c5F)cc4)cccc3C2=O)C(=O)N1 (stereo not given in full) | 41.8% | 51.5% | 56.1% | 58.8% | 55.4% | 51.8 | 5.4% (active) | 17.3% | 27.5% | 62.2%
O=C(CSc1nnc(-c2ccc3nc(-c4ccccc4)[nH]c3c2)o1)Nc1ccc(Br)cc1 | 38.1% | 64.9% | 99.1% | 49.7% | 11.5% | 61.4 | 86.9% | 59.8% | -4.8% (active) | 76.9%
